# Assay outcomes deposited in PubChem BioAssay by National Center for Advancing Translational Sciences (NCATS).
# Compounds with a hit are over-represented: about 19% of the library has one in this group of screens.
# DT40 TDP1 CPT: DT40-hTDP1 cell growth loss with CPT | chicken DT40 Tdp1-/-;hTDP1 cells + 20 nM CPT, ATP luminescence, 48 h | Potency, µM (highest dose often 46.2 µM), without a hit: top-dose activity change, negative = growth inhibition, most hits filed as inhibitors | 12% of 420,000 active | AID 686979; note: nearly all actives have a fitted effect of over 55% in size
#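 Chicken DT40 Tdp1-/- cells complemented with human TDP1, 400 cells/well, exposed to compounds plus 20 nM camptothecin for at least 48 h at 37 C; viability read as ATP content by CellTiter-Glo luminescence.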
# RORg inh: inhibitors of mouse ROR gamma transcriptional activity; P51450; Drosophila S2 Gal4-RORgamma UAS-luciferase reporter, 20 h; 5.4% of 310,000 active; Potency, µM (top dose mostly 53.6 µM), without a hit: top-dose activity change, negative = inhibition, most hits filed as inhibitors; note: nearly all actives have a fitted effect of over 60% in size
#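 Stable Schneider cell line, Gal4 DNA-binding domain fused to ROR gamma, UAS-luciferase. Cmpd 1 hr RT → CuSO4 700 uM final → 20 hr RT → luciferase reagent 10 min → luminescence.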
# TDP1 block: TDP1 (human) enzyme inhibition. recombinant TDP1, AlphaScreen DNA substrate cleavage. 0.28% of 350,000 active. Potency, µM (highest dose often 130 µM), for inactives: at the highest dose activity change, negative = inhibition, actives largely listed as inhibitors. Q9NUW8; note: nearly all actives have a fitted effect of over 40% in size
# Target sequence (Q9NUW8 whole entry, looked up): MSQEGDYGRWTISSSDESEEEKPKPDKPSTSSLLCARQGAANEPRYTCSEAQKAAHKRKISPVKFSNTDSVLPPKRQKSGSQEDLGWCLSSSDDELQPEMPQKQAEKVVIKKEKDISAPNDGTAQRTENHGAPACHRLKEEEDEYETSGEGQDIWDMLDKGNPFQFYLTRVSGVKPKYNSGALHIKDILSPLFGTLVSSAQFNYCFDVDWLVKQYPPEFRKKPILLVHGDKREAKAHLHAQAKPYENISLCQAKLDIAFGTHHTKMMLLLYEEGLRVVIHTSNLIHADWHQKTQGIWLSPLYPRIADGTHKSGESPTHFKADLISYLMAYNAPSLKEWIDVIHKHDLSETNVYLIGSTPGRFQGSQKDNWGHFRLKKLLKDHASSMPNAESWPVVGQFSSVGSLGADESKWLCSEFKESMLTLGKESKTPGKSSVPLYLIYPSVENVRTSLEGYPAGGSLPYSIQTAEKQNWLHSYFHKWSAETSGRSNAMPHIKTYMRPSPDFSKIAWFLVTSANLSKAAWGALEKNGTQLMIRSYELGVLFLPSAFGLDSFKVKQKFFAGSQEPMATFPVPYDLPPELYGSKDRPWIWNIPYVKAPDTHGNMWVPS
#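 Recombinant human Tdp1 (E. coli-expressed, 1 nM final) preincubated with compounds 15 min at room temperature, then 5'-biotin/3'-phosphotyrosine-FITC DNA substrate (15 nM final) added for 5 min. AlphaScreen beads (10 ug/ml final) added 10 min; cleavage lowers signal.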
# Gal4-VP16 FLuc: Gal4-VP16 reporter inhibition counter-screen | Drosophila S2 Gal4-VP16 UAS-luciferase, luminescence, 20 h | Potency, µM (highest dose often 53.6 µM), inactives show at the top dose activity, negative = inhibition, most hits filed as inhibitors | 3.5% of 310,000 active | AID 2546;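 note: Gal4-VP16 expression switched on by copper sulfate through the metallothionein promoter; nearly all actives have a fitted effect of over 50% in size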
# DT40 TDP1 no CPT: qHTS for Inhibitors of human tyrosyl-DNA phosphodiesterase 1 (TDP1): qHTS in cells in absence of CPT | 15% of 420,000 active | Potency, µM (top dose mostly 46.2 µM), without a hit: at the highest dose activity change, negative = growth inhibition, most hits filed as inhibitors | AID 686978, 2013 | DT40 Tdp1-/- hTDP1 cells, no CPT, ATP luminescence, 48 h; note: nearly all actives have a fitted effect of over 55% in size
#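 Cells were dispensed at 400 per well, compounds added by pin tool, plates incubated ≥48 hr at 37 °C, then CellTiter-Glo added for 30 min at room temperature before luminescence reading. Line: DT40 Tdp1-/- complemented with hTDP1; camptothecin omitted.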
# * = called active by the depositor; ? = inconclusive; . = no result given; [ ] = another dose, or the depositor's remark. Calls come from the whole dose curve; as a rule, active = well fitted curve in the direction sought with a large enough effect; inconclusive = small, poorly fitted or top-dose-only effect, or another doubt; inactive = no such curve, though single readings can be large; an effect the other way counts as inactive or inconclusive. % is set by controls: 0 for no effect and ±100 for the full control effect; potency is the fitted concentration of half-maximal effect.
SMILES,DT40 TDP1 CPT,RORg inh,TDP1 block,Gal4-VP16 FLuc,DT40 TDP1 no CPT
O=C(CSc1nnc(Cc2csc(Nc3cccc(Cl)c3)n2)o1)N1CCc2ccccc21,18µM*,-3%,-4%,4%,21µM*
CCN(C(=O)CSc1nc(-c2ccc(C(C)C)cc2)no1)c1cccc(C)c1,15µM*,.,0%,.,?
CCn1c2ccccc2c2cc(CN3CCN(S(=O)(=O)CC)CC3)ccc21,.,41%,3%,-4%,.
CCCCCN(CCCCC)C(=O)C(CCC(=O)O)NC(=O)c1ccc(Cl)c(Cl)c1 (stereo unspecified),-14%,-13%,-2%[56.1 µM],-11%,-11%
Cc1cc(C)c2nc(Cl)c(CN(Cc3ccco3)C(=O)Nc3ccccc3C)cc2c1,5.2µM*,?,-4%,-27%,4.6µM*
CN1C(=O)Cc2cc(S(=O)(=O)NCCc3ccc(Cl)cc3)ccc21,?,-7%,1%,0%,?
O=C(N/N=C/c1cc([N+](=O)[O-])ccc1O)C1C2CCCCC21 (stereo unspecified),.,0.89µM*,6%,2.8µM*,.
COc1ccc([N+](=O)[O-])cc1NS(=O)(=O)c1ccccc1,-6%,18%,-1%,-17%,-29%
C=CCNCCOCCOc1ccc(C)cc1Br,?,-1%,11%,-2%,?
N#C/C(=C/c1ccc(N2CCCCCC2)o1)c1ccc(Cl)cc1,15µM*,7.1µM*,11%,7.1µM*,18µM*
COc1ccc2c(CNCc3ccc(C)o3)c(C(=O)O)n(Cc3ccccc3)c2c1,-27%,.,8%,.,?
O=C(Nc1cccc(S(=O)(=O)NC2=NCCCCC2)c1)c1cc(-c2ccncc2)nc2ccccc12,?,-29%,8%,-4%,23µM*
CCOC(=O)C1=C(C)NC(C)=C(C(=O)OCC)C1c1cccs1,?,5%,2%,-10%,23µM*
O=C1CCN(CCc2ccccc2)CCN1[C@H](CSc1ccccc1)Cc1ccccc1,21µM*,37%,.,-11%,11µM*
CC(C)C(Cl)=NOC(=O)Nc1ccc(S(N)(=O)=O)cc1,1.2µM*,.,.,.,2.6µM*
COC(=O)c1ccc(Cn2nc([N+](=O)[O-])c(Br)c2C)cc1,-1%,34%,4%,-2%,-22%
COc1ccccc1N1CCN(c2ncc3c(n2)CCN(Cc2ccccc2C)C3)CC1,-12%,.,9%,.,5%
CC(C)NC(=O)c1csc([C@@H]2O[C@H](CO)[C@H](O)[C@H](O)[C@H]2O)n1,6%,.,.,.,12%
O=C(N[C@@H]1C/C=C\C[C@@H](CC(=O)N(CCO)Cc2ccccc2)C(=O)NCCOC1=O)OCC1c2ccccc2-c2ccccc21,16µM*,.,-2%,.,9.2µM*
COc1ccc(-c2cc(=O)oc3c(C)c(O)ccc23)cc1,7.3µM*,12%,.,5%,3.3µM*
C1CCC2(CC1)C1=C(CCCC1)Nc1nnnn12,-17%,-6%,8%,-7%,7%
CCCCNC(=O)C(CC)Sc1nnc(-c2ccc(OC)c(OC)c2)c(-c2ccc(OC)c(OC)c2)n1 (stereo unspecified),-1%,.,0%,.,-28%
COc1ccc2nc(N3C(=O)/C(=C/c4ccccc4)NC3=S)sc2c1,?,1.4µM*,3%,1.4µM*,?
Cc1ccc2[nH]c(O)c(N=NC(N)=S)c2c1,?,20%,5%,2%,-3%
CC(C)COc1ccc(C(=O)N/N=C/c2ccoc2)cc1,15%,18µM*,-1%[56.1 µM],14µM*,1%
SMILES,DT40 TDP1 CPT,RORg inh,TDP1 block,Gal4-VP16 FLuc,DT40 TDP1 no CPT
CCN(CC)C(=O)c1sc2c(c1C)c(=O)n(-c1ccccc1)c(=O)n2Cc1cc(=O)n2ccccc2n1,?,.,-2%,.,?
CCc1cc(N2CCOCC2)cc2c1[nH]c1ccccc12,?,-16%,9%,-2%,?
CCNC(=O)CC1C(=O)N(CC)C(=S)N1NC(=O)c1ccc(Cl)cc1 (stereo unspecified),3%,-10%,-7%,5%,2%
CSc1ncc(C(=O)N2CCN(c3ccc(F)cc3)CC2)c(C)n1,-28%,.,5%,.,-25%
CSc1nc(N2CCN(C)CC2)c2c(c1C#N)CC(C)(C)OC2,1%,-1%,.,3%,-22%
C=CCn1c(SCC(=O)N2CC(=O)Nc3ccccc32)nc2scc(-c3cccs3)c2c1=O,?,3%,5%,-7%,18µM*
CCn1cc(CCC(=O)NC2CCCC2)c2ccccc21,3%,6%,.,5%,-8%
Cn1cccc1/C=N/n1c(-c2ccc(C(C)(C)C)cc2)n[nH]c1=S,8.2µM*,2.2µM*,10%,?,8.2µM*
COc1ccc(COc2cccnc2N)cc1,-29%,31%,8%,1%,-30%
COc1ccc(-c2ccc(/C=N/N3C(=O)C4C5C=CC(C6CC56)C4C3=O)o2)c([N+](=O)[O-])c1 (stereo unspecified),?,?,7%,-10%,23µM*
CN(Cc1c(C(=O)N/N=C/c2ccccc2O)nnn1-c1nonc1N)C1CCCCC1,?,.,.,.,6.5µM*
O=C(Cc1csc(Nc2nc(=S)[nH]c3ccccc23)n1)N1CCN(c2cccc(C(F)(F)F)c2)CC1,?,0.63µM*,8%,7.1µM*,16µM*
C=CCCN(Cc1ccc(OC)cc1)S(=O)(=O)c1ccccc1Br,.,-15%,-13%,0%,.
COc1ccc(C2CC2/C(=N/O)c2ccccn2)cc1 (stereo unspecified),13µM*,?,-3%,3.2µM*,?
COc1ccc(N2CCN(C(=O)c3cccc(F)c3)CC2)c([N+](=O)[O-])c1,?,-7%,9%,-22%,?
CCC(=O)Nc1ccccc1-c1nc2ccccc2n(CC(=O)Nc2ccccc2OC)c1=O,5.8µM*,.,-6%,.,5.8µM*
Nc1nc2ccc(Cl)cc2o1,9%,.,.,.,-7%
Cc1cccc(NC(=S)N(CCN2CCOCC2)Cc2ccccc2F)c1,?,13µM*,4%,-69%,?
O=C(Nc1nc2ccc(S(=O)(=O)N3CCCCC3)cc2s1)C1CCCO1 (stereo unspecified),?,2%,2%,0%,?
CCCCCn1c(CN2CCN(c3ccc(OC)cc3)CC2)nc2c1c(=O)[nH]c(=O)n2C,?,.,14%,.,23µM*
CCn1c(SCc2nc3ccccc3s2)nc2cc(S(=O)(=O)N3CCOCC3)ccc21,29µM*,.,.,.,?
O=C(CC1SC(N2CCOCC2)=NC1=O)Nc1ccc(Cl)cc1 (stereo unspecified),-17%,.,-3%,.,-26%
COc1ccc(/C=N/NC(=O)c2ccc(COc3cccc4cccnc34)cc2)cc1OC,-14%,-5%,3%,-6%,3%
COc1ccc(NC(=S)NCc2ccco2)cc1,-8%,11µM*,6%,?,-24%
